Screens as filed in PubChem.
The list is not random: actives were taken first. Their share in the collection is about 6.6%.
Gli-Sufu antag: antagonists of Gli-Sufu signaling. inhibition, % at 5 µM. 0.74% of 340,000 active. AID 588413. Sufu-KO-LIGHT fibroblasts, Gli luciferase reporter luminescence;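 active = inhibition above about 55%, limit read from the data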;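 also: 0% = DMSO-treated cells and 100% = wells with medium but no cells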
MPTP inh: inhibitors of mitochondrial permeability transition pore; isolated mouse mitochondria, Ca2+ swelling absorbance, 30 min; inhibition, % at 10 µM; 1.4% of 360,000 active;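 active = inhibition of 50% or more, scaled per plate between neutral and stimulator controls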;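 also: 0% = DMSO wells given calcium and 100% = 1 mM EGTA wells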
Beta apoptosis: blocks beta cell apoptosis. INS-1E cytokine-induced death, ATP luminescence, 48 h; percent of positive-control rescue, neutral wells zero. protection from apoptosis, % (concentration not given with the values). 0.8% of 300,000 active. AID 435005;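 active = Every replicate reaches about 75%, or at least half do and their mean reaches it too, limit read from the data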;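 also: 0% = cytokine-treated negative control wells and 100% = positive control rescue; higher means more ATP so stronger rescue from cytokine killing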
CSC inhib: blocks cancer stem cells; cancer stem cell-like cells viability, luminescence; inhibition, % at 7.5 µM; 1.1% of 300,000 active; AID 2717; in the data active = inhibition above about 75%; tested in HMLE shEcad cells
NR3A LBD binder: NR3A (human) ligand-binding domain modulation | Tm shift relative to glycine control, % at 25 µM | 2.5% of 340,000 active | NR3A LBD differential scanning fluorimetry, Tm shift; 0% = protein alone, 100% = glycine-bound protein;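 active = melting temperature shift of at least 10% of the positive control shift, at one fixed dose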
Mdm2 MdmX PPI: disrupts the human Mdm2-MdmX interaction | O15151+Q00987 | SaOS-2 split-luciferase Mdm2/MdmX complementation, luminescence | inhibition, % at 8 µM | 3% of 330,000 active | AID 485346;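 active = inhibition of at least 50% at 8 µM in the primary screen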
Target sequence (O15151 whole entry, looked up): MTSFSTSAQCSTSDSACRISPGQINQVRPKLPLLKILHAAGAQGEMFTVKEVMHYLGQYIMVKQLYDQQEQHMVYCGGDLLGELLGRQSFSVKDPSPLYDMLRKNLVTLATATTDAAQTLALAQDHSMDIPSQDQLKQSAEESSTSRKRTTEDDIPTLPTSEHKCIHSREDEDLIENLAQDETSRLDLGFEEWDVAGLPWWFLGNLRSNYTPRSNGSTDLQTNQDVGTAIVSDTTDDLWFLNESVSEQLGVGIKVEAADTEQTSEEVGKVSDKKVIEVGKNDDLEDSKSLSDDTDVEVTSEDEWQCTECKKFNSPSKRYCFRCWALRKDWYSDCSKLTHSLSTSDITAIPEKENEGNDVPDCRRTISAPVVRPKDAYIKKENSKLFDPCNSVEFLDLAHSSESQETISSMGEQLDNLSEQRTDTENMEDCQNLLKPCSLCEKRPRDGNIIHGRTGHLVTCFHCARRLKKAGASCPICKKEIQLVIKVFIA
Target sequence (Q00987 whole entry, looked up): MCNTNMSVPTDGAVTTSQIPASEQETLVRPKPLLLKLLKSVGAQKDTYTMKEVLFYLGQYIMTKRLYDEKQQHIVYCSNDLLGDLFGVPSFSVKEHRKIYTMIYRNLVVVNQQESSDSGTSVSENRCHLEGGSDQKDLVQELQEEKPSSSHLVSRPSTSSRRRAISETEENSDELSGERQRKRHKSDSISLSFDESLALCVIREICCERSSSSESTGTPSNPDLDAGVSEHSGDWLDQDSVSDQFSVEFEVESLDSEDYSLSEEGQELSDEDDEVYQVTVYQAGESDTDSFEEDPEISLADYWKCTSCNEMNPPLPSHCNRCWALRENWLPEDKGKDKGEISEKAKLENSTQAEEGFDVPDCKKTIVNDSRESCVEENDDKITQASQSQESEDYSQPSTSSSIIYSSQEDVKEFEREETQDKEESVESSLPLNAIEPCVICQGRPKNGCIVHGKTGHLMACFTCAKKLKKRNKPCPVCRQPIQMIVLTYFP
Mdm2-MdmX conf: human Mdm2/MdmX binding inhibition, confirmed; shares compounds with Mdm2 MdmX PPI; luminescent assay; inhibition, % at 8 µM; 55% of 10,000 active; in the data active = inhibition above about 40%
Full FLuc ctr: counter-screen for Mdm2/MdmX inhibitors: full-length luciferase | 77% of 6,200 active | inhibition, % at 8 µM | shares compounds with Mdm2 MdmX PPI | SaOS-2 full-length luciferase counterscreen, luminescence;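 active = mean inhibition at 8 µM reaching about 37%, which flags the compound as non-specific, limit read from the data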;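 also: p53-null SaOS-2 cells with luciferase driven by a doxycycline-inducible promoter; compound on cells about two nights before reading with doxycycline added after day one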
Numbers without * were called inactive; ? = inconclusive; . = not tested or not shown.

SMILES	Gli-Sufu antag	MPTP inh	Beta apoptosis	CSC inhib	NR3A LBD binder	Mdm2 MdmX PPI	Mdm2-MdmX conf	Full FLuc ctr
CC(C)CC1Nc2ccc(C(=O)NCCCN3CCOCC3)cc2NC1=O (stereo unspecified)	-8.8	0.5	1.9	-8.9	0.2	8.4	.	.
CN(CC(=O)Nc1ccc(Cl)c(Cl)c1)CC(=O)N1CCCCCC1	.	-0.4	.	.	.	.	.	.
CCCCOc1ccccc1C(=O)N(Cc1ccc(C)o1)C1CCS(=O)(=O)C1 (stereo unspecified)	4.6	-0.8	-7.0	-5.8	-3.0	10.6	.	.
COc1ccccc1C(=O)N1[C@@H](C(C)C)COc2cc(Br)ccc2S1(=O)=O	-3.1	-0.6	.	.	0.2	.	.	.
O=C(/C=C/c1ccc(F)cc1)c1ccc(N2CCOCC2)cc1	-14.6	2.4	-0.4	26.4	-1.4	-8.9	.	.
CCOC(=O)C(=Cc1ccc(OCc2ccc([N+](=O)[O-])cc2)c(OC)c1)C(=O)OCC	-27.4	-2.5	6.4	116.0*	0.9	98.9*	33.5	.
O=C(CSc1nnc(-c2ccccc2)n1Cc1ccccc1)N1CCOCC1	-0.4	-2.5	.	-5.2	-2.8	-1.6	.	.
Cn1cc(/C=C2\SC(=S)N(N3CCOCC3)C2=O)c2ccccc21	-2.3	-2.7	-5.9	-7.6	2.7	50.4*	6.3	.
O=C(Oc1ccc2c3c(c(=O)oc2c1)CCC3)c1ccccc1[N+](=O)[O-]	.	.	-16.2	-2.3	.	30.9	.	.
Cc1cc(=O)oc2cc(OCC(=O)N3c4ccccc4CC3C)ccc12 (stereo unspecified)	-4.1	-0.3	8.6	.	0.8	50.6*	62.0*	46.3*
CCOC(=O)/C(=N\Nc1cccc(C(F)(F)F)c1)N(CCOC)CCOC	4.4	2.9	0.1	0.9	1.0	-10.1	.	.
COc1ccc(-c2oc(=O)c3cc(OC)c(OC)cc3c2C#CCCCO)cc1	17.1	-0.4	7.5	24.1	0.0	48.5	.	.
CC(=O)N1CCCN(Cc2cn(-c3cccc(C)c3)nc2-c2cccc(F)c2)CC1	-8.8	0.2	-1.4	7.8	0.3	-8.3	.	.
CCC(=O)N1CCc2cc(OC)c(OC)cc2C1COc1ccccc1OC (stereo unspecified)	-9.3	-0.5	.	.	2.1	.	.	.
C=CC(=O)Nc1sc2c(c1C(N)=O)CCCC2	-0.2	8.7	-28.5	30.3	-0.8	53.1*	11.8	.
COc1cc(NC(=O)c2cnc(N)o2)cc(C(=O)Nc2cccc(C(F)(F)F)c2)c1	6.0	-0.5	2.1	-4.2	5.1	28.6	.	.
N=c1sc2ccccc2n1-c1ccccc1	-1.7	-0.9	-1.2	-18.7	-0.2	78.6*	62.2*	56.7*
CCc1ccc(CCC(=O)Nc2ncc(Cc3ccccc3Cl)s2)o1	19.7	-0.2	9.7	81.5*	4.4	66.4*	51.3*	79.6*
CCOc1cc2sc(N3CCC(C(=O)NCCCN4CCCC4=O)CC3)nc2cc1Br	-11.8	-0.2	4.9	-5.1	2.1	23.0	.	.
Cc1nc(NC(=O)CSc2nc3cccnc3n2Cc2ccccc2)sc1C	6.8	-0.7	48.1	.	4.0	78.3*	20.3	.
Cc1c(C(=O)NCc2ccc3c(c2)OCO3)oc2ccc(Br)cc12	0.4	4.3	-7.3	5.0	-12.1	72.9*	7.5	.
COc1nc(Nc2nc3ccccc3c(=O)[nH]2)nc2ccc(C)cc12	62.9*	2.4	97.1*	125.5*	0.3	65.5*	42.8*	75.8*
COC(=O)c1cccc(Nc2nc(-c3cccnc3)nc3ccccc23)c1	5.1	17.1	27.6	31.4	-3.5	70.3*	43.0*	71.7*
COC(=O)[C@@]12CCCCN1[C@H](c1ccc(-c3cccc(Cl)c3)c(OC)c1)[C@@H]1C(=O)N(C)C(=O)[C@@H]12	-0.7	-1.4	17.5	9.6	-7.7	72.5*	25.2	.
CC(=O)O[C@H]1[C@@H](O)[C@H](O)[C@H](Oc2c(O)c(C)c3c4c2[C@@H](C)CC[C@@H]4[C@@H](C)C[C@H]3C=C(C)C)O[C@H]1C	5.9	2.4	8.1	105.9*	8.5	90.1*	-0.3	.
SMILES	Gli-Sufu antag	MPTP inh	Beta apoptosis	CSC inhib	NR3A LBD binder	Mdm2 MdmX PPI	Mdm2-MdmX conf	Full FLuc ctr
Brc1cc(Br)c2ncnc(N3CCCCC3)c2c1	5.4	1.1	13.2	83.6*	-1.2	88.7*	63.9*	27.7
COc1cc2c(c(OC)c1OC)-c1ccc(NC(=O)c3ccc(F)cc3)c(=O)cc1[C@@H](NC(C)=O)CC2	5.0	0.9	2.0	52.7	3.2	61.7*	52.0*	78.0*
Cc1cccc(NS(=O)(=O)c2ccc(C)c(C(=O)OCC(=O)Nc3cc(C)on3)c2)c1	0.4	1.2	-3.9	10.2	-3.5	88.1*	75.5*	32.1
COc1cc(NC(=O)c2c(F)c(F)c(F)c(F)c2F)c(OC)cc1Cl	4.3	3.6	3.7	-1.5	-0.5	78.4*	46.5*	53.4*
COc1cc(/C=C/C(=O)N2CCCN(C(=O)/C=C/c3cc(OC)c(OC)c(OC)c3)CC2)cc(OC)c1OC	-7.9	-0.2	-11.1	-7.9	-0.8	18.9	.	.
CCC(CC)C(=O)NCCCCc1ccccc1	-1.7	0.0	-0.6	-7.0	-2.6	14.6	.	.
COC(=O)c1cc(-c2ccc(Br)cc2)c2c(=O)n(C)c(=O)n(C)c2n1	11.8	1.3	2.3	9.0	-1.2	71.6*	3.6	.
CCCCNC(=O)Nc1ccccc1C(=O)NCCC	0.4	1.4	-2.8	-3.2	-0.6	-7.1	.	.
CCOc1ccc(Br)cc1C1=CC(=O)C[C@H](c2ccc(OC)cc2)C1	9.0	-0.3	9.1	82.0*	15.7*	55.1*	47.6*	48.4*
O=C(Nc1ccccn1)c1ccc(Br)s1	-109.2	2.0	.	.	1.9	-38.3	.	.
Cc1cc(C)c2cc(CN(CCCN(C)C)C(=S)NCc3ccccc3)c(=O)[nH]c2c1	5.7	1.2	1.7	24.3	-0.4	53.1*	29.8	.
Nc1nonc1-n1nnc(C(=O)N/N=C/c2cc(Br)ccc2O)c1CNc1ccccc1	16.5	2.0	96.5*	97.3*	23.3*	69.0*	65.6*	30.5
COc1ccccc1-c1cc(C(=O)N/N=C\c2cnn(C)c2C)c2ccccc2n1	-3.6	-0.1	6.6	-10.1	-1.0	-24.2	.	.
COc1ccc(C[C@H](N)C(=O)N[C@H]2[C@@H](O)[C@H](n3cnc4c(N(C)C)ncnc43)O[C@@H]2CO)cc1	89.8*	0.2	.	3.3	-1.3	96.5*	99.2*	53.6*
CC(Sc1n[nH]c(-c2cccs2)n1)C(=O)Nc1ccc(C(N)=O)cc1 (stereo unspecified)	-3.4	-3.0	-3.3	.	-11.6	0.4	.	.
CCc1ccc2nc(SCC(=O)Nc3ccccc3N3CCOCC3)c(C#N)cc2c1	7.7	0.9	14.8	?	-0.9	66.7*	60.2*	46.2*
NC(=O)/C=C/C(=O)Nc1ccc(Cl)cc1	-4.9	0.9	-13.4	-3.6	-0.4	-3.9	.	.
CCOC(=O)N1CCN(C(=O)c2ccc3c(=O)n(-c4ccc(OC)cc4)c(=S)[nH]c3c2)CC1	-34.0	-0.7	1.1	-4.0	2.1	68.6*	12.1	.
CCOC(=O)C1=C(C)Nc2nc3ccccc3n2C1c1ccccc1 (stereo unspecified)	8.7	0.9	-3.2	22.5	0.8	53.6*	7.5	.
Cc1oc(-c2ccc(Cl)cc2)nc1CN1CCC(C(=O)NCCCN2CCCC(C)C2)CC1 (stereo unspecified)	23.2	0.8	3.5	-20.4	-0.2	100.4*	96.3*	21.2
